Assay results from PubChem BioAssay AID1851 (National Center for Advancing Translational Sciences (NCATS), 2009).
Screen size: about 16,000 compounds; about 2,600 (16%) were called active. Another 20% or so got no clear call; they are omitted. A selection follows. Values without a mark were called inactive. Calls come from the whole dose curve; as a rule, active = well fitted curve in the direction sought with a large enough effect; inconclusive = small, poorly fitted or top-dose-only effect, or effect the other way; inactive = no such curve, though single readings can be large or run the other way.

molecular target: Cytochrome P450 2D6 (Homo sapiens) (UniProt P10635); assay: Cytochrome panel assay with activity outcomes; settings: recombinant CYP, pro-luciferin dealkylation, luminescence, p450-cyp2d6; series mostly up to 57.1 µM; activity, negative = inhibition: at the top concentration
% is set by controls: 0 for no effect and ±100 for the full control effect.

Cytochrome P450 2D6 (Homo sapiens), sequence (P10635 whole entry, looked up): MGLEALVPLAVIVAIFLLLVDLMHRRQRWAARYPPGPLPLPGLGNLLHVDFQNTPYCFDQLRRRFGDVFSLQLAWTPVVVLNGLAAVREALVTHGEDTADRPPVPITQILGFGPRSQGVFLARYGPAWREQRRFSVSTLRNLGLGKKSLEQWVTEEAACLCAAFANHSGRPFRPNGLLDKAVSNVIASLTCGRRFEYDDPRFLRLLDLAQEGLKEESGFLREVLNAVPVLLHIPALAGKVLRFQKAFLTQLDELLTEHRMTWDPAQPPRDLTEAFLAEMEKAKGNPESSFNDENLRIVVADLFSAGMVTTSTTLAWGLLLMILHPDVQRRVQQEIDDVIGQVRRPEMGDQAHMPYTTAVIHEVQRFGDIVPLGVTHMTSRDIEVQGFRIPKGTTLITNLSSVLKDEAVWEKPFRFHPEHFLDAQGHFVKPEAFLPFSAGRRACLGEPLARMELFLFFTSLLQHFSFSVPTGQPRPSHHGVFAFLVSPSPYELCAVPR

Row | Compound | activity, negative = inhibition | AC50
1 | CCOC(=O)CSc1nc2c(cnn2-c2ccc(C)cc2)c(=O)[nH]1 | 7.23% | –
2 | CCN(CC)c1ccc(NC(=O)CN2CCN(c3ccccc3F)CC2)cc1 | -23.1% | –
3 | CCCCSC(=S)N(C)C1CCS(=O)(=O)C1 (stereo not drawn) | -20.3% | –
4 | COC(=O)c1cc2n(n1)CCN(Cc1ccccc1F)C2=O | -3.58% | –
5 | O=C(NNC(=O)c1ccccc1O)c1ccc(Cl)cc1 | – | 2.82 µM (active)
6 | CC(=O)N[C@H](c1ccccc1)[C@@]1(C)C[C@@H]1[C@@H](C)C(=O)Nc1ccc2ccccc2c1 | – | 2 µM (active)
7 | CCCCOc1ccccc1C1CC(=O)NC2=C1C(=O)CCC2 (stereo not drawn) | -1.31% | –
8 | CC(C)Cc1nc(N2CCN(C(=O)c3ccccc3)CC2)c(C#N)c2c1CCC2 | -29.2% | –
9 | COC(=O)[C@@H](NC(=O)Nc1ccc(C(C)=O)cc1)C(C)C | 15.7% | –
10 | COCCOC(=O)C1=C(C)NC(=O)N(C(C)=O)C1c1ccc(Cl)cc1 (stereo not drawn) | 1.76% | –
11 | CN(CCc1ccccn1)Cc1ccc(Cl)cc1Cl | – | 0.355 µM (active)
12 | Cc1cccc(CNc2ncncc2-c2ccc3c(c2)OCO3)c1 | – | 6.31 µM (active)
13 | CCCc1cc2c(cc1NC(=O)c1ccccc1C)OCO2 | – | 8.91 µM (active)
14 | CCSc1nc2c(c(=O)[nH]1)C(c1ccccn1)C1=C(CC(C)(C)CC1=O)N2 (stereo not drawn) | 17% | –
15 | CNC(=O)[C@H](C)[C@@H]1C[C@@]1(C)[C@@H](NC(=O)OCc1ccccc1)c1ccccc1 | – | 3.16 µM (active)
16 | CCn1c(SCC(=O)NC2CCCc3ccccc32)nnc1-c1cccs1 (stereo not drawn) | -25.5% | –
17 | N[C@@](CCc1ccccc1)(C(=O)O)c1ccccc1 | 0.379% [at 11.4 µM] | –
18 | c1ccc(Nc2ncnc3ccc(-c4ccc5c(c4)OCO5)cc23)cc1 | – | 0.126 µM (active)
19 | COc1c(/C=N/Nc2ccc([N+](=O)[O-])cc2[N+](=O)[O-])c(C)nn1-c1ccccc1 | -2.55% | –
20 | COc1ccc(Sc2nc3ccccc3n3c(C(F)(F)F)nnc23)cc1 | -12.8% | –
21 | CC(C)(C)N(NC(=O)Nc1ccccc1)C(=O)c1ccccc1Cl | 16.3% | –
22 | O=C(O)CSc1ccn(Cc2ccccc2)c1 | 9% [at 11.4 µM] | –
23 | Cc1noc(NC(=O)Nc2ccccc2F)c1C#N | 0.368% [at 11.4 µM] | –
24 | Cc1cc(=O)[nH]c(-n2[nH]c(C)cc2=O)n1 | -22.1% | –
25 | CN1CCN(CC(O)c2ccccc2)CC1 (stereo not drawn) | 0.505% | –
26 | CC1CCC2(CC1)N=C(N)Nc1nc3ccccc3n12 (stereo not drawn) | – | 2.82 µM (active)
27 | COC(=O)c1ccc(N2CCN(c3ccccc3)CC2)c(NC(=O)C2CC2)c1 | 10.2% | –

Row | Compound | activity, negative = inhibition | AC50
28 | CC(C)CN1CCCC2(CCN(C(=O)c3cnccn3)CC2)C1 | -14.4% | –
29 | CC(C)C(NS(=O)(=O)c1cccc2nsnc12)C(=O)N1CCc2ccccc2C1 (stereo not drawn) | -3.17% | –
30 | O=C(O)CCc1nc(-c2ccccc2-n2cccc2)no1 | -11.8% [at 11.4 µM] | –
31 | COc1ccc(C(O)P(=O)(OC(C)C)OC(C)C)cc1OC (stereo not drawn) | -13.6% | –
32 | NNC(=O)[C@@H](O)[C@H](O)[C@H](O)CO | 17.4% [at 11.4 µM] | –
33 | Fc1ccc(-c2ccnc3nc(N4CCOCC4)nn23)cc1 | -4.82% | –
34 | O=C(O)[C@@H]1[C@@H](C(=O)Nc2ncccn2)[C@@H]2C=C[C@@H]1O2 | 15.2% [at 11.4 µM] | –
35 | CN(C)S(=O)(=O)Oc1cccc(C(=O)Nc2ccc(Cl)c(Cl)c2)c1 | -74.8% | –
36 | O=c1cc(N2CCN(c3ccccc3)CC2)[nH]c(=O)n1C1CCCCC1 | 17.9% | –
37 | CCOC(=O)c1c(NC(=O)Nc2ccccc2)sc(C)c1C | -25.9% | –
38 | Cc1ccc(S(=O)(=O)N/N=C/c2ccc(OC3CSC3)cc2)cc1 | 5.99% | –
39 | CCOc1ccccc1C1C(C#N)=C(N)Oc2n[nH]c(CC)c21 (stereo not drawn) | -15.4% | –
40 | C[C@H](NC(=O)/C(C#N)=C/c1ccc(O)c(O)c1)c1ccccc1 | -20.2% | –
41 | O=C(O)c1cc(-c2ccc(-c3ccccc3)cc2)nc2cc3ccccc3cc12 | -10.7% [at 11.4 µM] | –
42 | Cc1cccc(NC2(C(F)(F)F)N=C(c3ccccc3)NC2=O)n1 (stereo not drawn) | 19.5% | –
43 | Clc1ccccc1NN(Cc1ccccn1)c1ccccc1Cl | -11.2% [at 11.4 µM] | –
44 | Cc1noc(C)c1-c1cncnc1NCc1ccccc1 | 0.449% | –
45 | COc1cc(/C=N/NC(=O)c2cccnc2)ccc1OC(=O)c1ccc2c(c1)OCO2 | 10.4% | –
46 | COc1ccc(CNc2ncncc2-c2ccccc2C(F)(F)F)c(OC)c1 | – | 0.398 µM (active)
47 | N#CCCn1c(=O)c(CCc2ccccc2)nc2cnc(Oc3cccc(Cl)c3)nc21 | 1.73% | –
48 | CCN1CCCC1CNC(=O)C(=O)Nc1ccc(OC)cc1 (stereo not drawn) | -29.4% | –
49 | C/C(=N\n1nnnc1Nc1ccccc1)c1ccc(N)cc1 | 2.96% | –
50 | O=C(Nc1ccc(-c2cn3ccccc3n2)cc1)c1cc(Br)ccc1O | -3.93% [at 11.4 µM] | –
51 | COc1ccc(OC)c(S(=O)(=O)N2CCC(C(=O)Nc3ccc(C)c(C)c3)CC2)c1 | -12.1% | –
52 | Cc1cccc(N(CC(=O)NCCSCc2ccco2)S(=O)(=O)c2ccccc2)c1 | – | 10 µM (active)
53 | O=C(O)[C@H]([C@H]1NCCS1)N1Cc2ccccc2C1 | 5.75% [at 11.4 µM] | –
